# Experimental data published in PubChem BioAssay (Tox21).
# Inconclusive results are not listed. Calls of active or inactive are those of the source. Calls come from the whole dose curve; as a rule, active = well fitted cell-killing curve with a large enough effect in the repeat runs; inconclusive = weak or mixed curves; inactive = no such curve, though single readings can be large or run the other way.
# Experiment: qHTS assay to identify small molecule antagonists of the androgen receptor (AR) signaling pathway - cell viability counter screen (AID 743033; note: nearly all actives have a fitted effect of over 45% in size)
# Settings: AR-bla HEK293 viability, CellTiter-Glo luminescence, 16 h; series mostly up to 58.5 µM
# Excerpt: National Center for Advancing Translational Sciences [NCATS]
# NIH Chemical Genomics Center [NCGC]
# U.S. Environmental Protection Agency [EPA]
# National Institutes of Environmental Health Sciences [NIEHS]
# National Toxicology Program [NTP]
# U.S. Food and Drug Administration [FDA]
# Androgen receptor (AR), a nuclear hormone receptor, plays a critical role in AR-dependent prostate cancer and other androgen related diseases. Endocrine disrupting chemicals (EDCs) and their interactions with steroid hormone receptors like AR may cause disruption of normal endocrine function as well as interfere with metabolic homeostasis, reproduction, developmental and behavioral functions. To identify the compounds that inhibit AR signaling, GeneBLAzer AR-UAS-bla-GripTite cell line (Invitrogen, Carlsbad, CA, USA) containing a beta-lactamase reporter gene under control of an Upstream Activator Sequence (UAS) stably integrated into HEK293 cells was used to screen the Tox21 10K compound library. The cytotoxicity of the Tox21 compound library against the AR-bla cell line was tested in parallel by measuring the cell viability using CellTiter-Glo assay in the same wells.
# Tox21 Assay Protocol Summary:
# AR-bla cells were dispensed at 2,000 cells/5 uL of assay medium per well into black wall/clear-bottom 1536-well plates using a Multidrop Combi (ThermoFisher Scientific, Waltham, MA) dispenser. After the assay plates were incubated at a 37C and 5% CO2 for 4 hr, 23 nL of compounds dissolved in DMSO, positive controls or DMSO only was transferred to the assay plate by a Pintool station (Kalypsys, San Diego, CA), followed by addition of 1 uL of agonist (R1881) in culture medium using a Bioraptr Flying Reagent Dispenser (FRD) workstation (Beckman Coulter, Indianapolis, IN, USA). The plates were incubated at a 37C and 5% CO2 for 16 h. After 1 uL of LiveBLAzerTM B/G FRET substrate was added using a Bioraptr FRD, the plates were incubated at room temperature for 2 h and fluorescence intensity was measured by an Envision plate reader (PerkinElmer, Shelton, CT). For cell viability readout that measures cytotoxicity, 4 ul/well of CellTiter-Glo reagent was added into the assay plates using a Bioraptr FRD. After 30 min incubation at room temperature, the luminescence intensity in the plates was measured using a ViewLux (PerkinElmer) plate reader.
# % is set by controls: 0 for no effect and ±100 for the full control effect.
SMILES,outcome,"activity change, negative = cytotoxicity"
COc1ccc2cc(CCC(C)=O)ccc2c1,inactive,–
COc1cc(OC)cc(OC)c1,inactive,–
CC(=O)SCC(CC(=O)c1ccc(C)cc1)C(=O)O (stereo not given),inactive,–
O=P(O)(O)C(O)(Cc1cccnc1)P(=O)(O)O,inactive,–
CC(=O)Oc1ccc(C(C)=O)cc1,inactive,–
CC(=O)Nc1ccc(S(=O)(=O)Nc2cc(C)on2)cc1,inactive,–
CSC(=O)c1cccc2nnsc12,inactive,–
C=CCOC(=O)CCCCCCCC,inactive,–
CCOC(=O)c1ccc(N(C)C)cc1,inactive,–
C/C=C/C(=O)CCCC,inactive,–
CN(C)CCCN(C)C,–,3.01% [at 7.04 µM] (inactive)
Nc1nc(Cl)cc(Cl)n1,inactive,–
Cc1ccccc1OCC(=O)O,inactive,–
CC(C)OC(=O)C(C(=O)OC(C)C)=C1SC=CS1,inactive,–
O=C(OOC(=O)c1ccccc1)c1ccccc1,inactive,–
CCC(=O)OCCOc1ccccc1,inactive,–
Cc1cccc(N)n1,inactive,–
CCCCCCC(O)CO (stereo not given),inactive,–
O=c1c(O)c(O)c1=O,inactive,–
COC(=O)c1ccc(C(=O)O)cc1,inactive,–

SMILES,outcome,"activity change, negative = cytotoxicity"
CCO/C=C1\N=C(c2ccccc2)OC1=O,inactive,–
CC1(C)C(=O)C(C)(C)C1=O,inactive,–
CC/C=C\CCCCCCCCCCOC(C)=O,inactive,–
CNCCc1ccccn1,inactive,–
C[C@@H]1CC[C@@]2(OC1)O[C@H]1C[C@H]3[C@@H]4CC[C@H]5C[C@@H](O)CC[C@]5(C)[C@H]4CC(=O)[C@]3(C)[C@H]1[C@@H]2C,inactive,–
O=C(CCBr)N1CCN(C(=O)CCBr)CC1,inactive,–
C/C=C(\C)C(=O)OC/C=C(\C)CCC=C(C)C,inactive,–
COC(C)(C)CC(C)=O,inactive,–
CC(C)(O)CCCC1=CCC(C=O)CC1 (stereo not given),inactive,–
COc1cc2nc(N3CCN(C(=O)C4CCCO4)CC3)nc(N)c2cc1OC (stereo not given),inactive,–
CCCCCCC(=O)c1ccccc1,inactive,–
C[C@@H]1NC(=O)[C@@H](N)CNC(=O)[C@H](C2CCNC(N)=N2)NC(=O)/C(=C/NC(N)=O)NC(=O)[C@H](CNC(=O)C[C@@H](N)CCCN)NC1=O (stereo not given in full),inactive,–
CN1C(CCl)Nc2cc(Cl)c(S(N)(=O)=O)cc2S1(=O)=O (stereo not given),inactive,–
C=CC(=O)CC,inactive,–
NCC1CCC(C(=O)Oc2ccc(CCC(=O)O)cc2)CC1 (stereo not given),inactive,–
Nc1cc(S(=O)(=O)O)ccc1O,inactive,–
CC(O)CCCCn1c(=O)c2c(ncn2C)n(C)c1=O (stereo not given),inactive,–
C=CCCCCCCCCOC(C)=O,inactive,–
CC(C)c1cc(C(C)C)cc(C(C)C)c1,inactive,–
Cc1ccc(O)c([N+](=O)[O-])c1,inactive,–
